This is an account of results in PubChem BioAssay.

SMILES strings stand for the structures. A number with no mark means an inactive call. The source made the active and inactive calls. Cut-off read from the data, not from the text of the source, unless noted: active = inhibition above about 42%; inactive = the rest.

Experiment [1] in a line: StAR promoter reporter inhibitors, counter-screen for LRH-1 inverse agonist project, cell-based, luminescence, high throughput (AID 651611; in the data active = inhibition above about 28%). To be noted: StAR promoter luciferase reporter counterscreen, at 3.6 µM, active compounds read high. Background: Counterscreens check selectivity or assay interference.
Experiment [2] addresses Nuclear receptor subfamily 5 group A member 2 (Homo sapiens) (UniProt O00482). The experiment can be described thus: LRH-1 (NR5A2) inverse agonists, retest, confirmation, cell-based, luminescence (AID 651613).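 Note: HEK293T cells co-transfected with LRH-1 and StAR promoter luciferase reporter; 0% = vehicle wells and 100% = parental cells lacking receptor.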 The following applies: cell-based LRH-1 luciferase reporter, inverse agonism; at 3.6 µM; active compounds read high. Background: Reporter assays use an easily measured gene product as a stand-in for the process of interest.

Experiment [3] addresses Steroidogenic factor 1 (Homo sapiens) (UniProt Q13285). Briefly: SF1 (NR5A1) inverse agonists, counter-screen for LRH-1 inverse agonist project, cell-based, luminescence, high throughput (AID 651614; in the data active = inhibition above about 44%;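 note: cells cotransfected with StAR promoter reporter and SF1 expression vector; 0% = vehicle on cells with receptor and 100% = vehicle on cells lacking receptor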). To be noted: cell-based SF1 luciferase reporter, at 3.6 µM, active compounds read high.
Experiment [4] can be described thus: VP16 transactivation reporter inhibitors, counter-screen for LRH-1 inverse agonist project, cell-based, luminescence, high throughput (AID 651615; in the data active = inhibition above about 33%). To be noted: Gal4-VP16 luciferase reporter cells, at 3.6 µM, active compounds read high.

Chain of Nuclear receptor subfamily 5 group A member 2 (Homo sapiens) (O00482 whole entry, looked up): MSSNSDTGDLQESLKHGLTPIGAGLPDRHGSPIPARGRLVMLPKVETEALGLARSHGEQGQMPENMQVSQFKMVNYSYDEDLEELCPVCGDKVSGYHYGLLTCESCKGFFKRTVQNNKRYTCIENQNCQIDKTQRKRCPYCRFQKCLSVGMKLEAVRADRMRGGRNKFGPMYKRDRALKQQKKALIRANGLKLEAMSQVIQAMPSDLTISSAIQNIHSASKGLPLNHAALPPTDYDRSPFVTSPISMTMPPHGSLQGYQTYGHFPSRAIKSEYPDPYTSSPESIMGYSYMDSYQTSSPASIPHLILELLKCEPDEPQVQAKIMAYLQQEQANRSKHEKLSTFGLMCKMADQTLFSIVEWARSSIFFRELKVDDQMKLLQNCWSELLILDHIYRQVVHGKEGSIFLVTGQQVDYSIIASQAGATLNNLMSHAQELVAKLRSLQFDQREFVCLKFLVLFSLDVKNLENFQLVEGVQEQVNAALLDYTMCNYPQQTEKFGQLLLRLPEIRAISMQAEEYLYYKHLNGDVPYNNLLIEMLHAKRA
Chain of Steroidogenic factor 1 (Homo sapiens) (Q13285 whole entry, looked up, the tested form may be a part): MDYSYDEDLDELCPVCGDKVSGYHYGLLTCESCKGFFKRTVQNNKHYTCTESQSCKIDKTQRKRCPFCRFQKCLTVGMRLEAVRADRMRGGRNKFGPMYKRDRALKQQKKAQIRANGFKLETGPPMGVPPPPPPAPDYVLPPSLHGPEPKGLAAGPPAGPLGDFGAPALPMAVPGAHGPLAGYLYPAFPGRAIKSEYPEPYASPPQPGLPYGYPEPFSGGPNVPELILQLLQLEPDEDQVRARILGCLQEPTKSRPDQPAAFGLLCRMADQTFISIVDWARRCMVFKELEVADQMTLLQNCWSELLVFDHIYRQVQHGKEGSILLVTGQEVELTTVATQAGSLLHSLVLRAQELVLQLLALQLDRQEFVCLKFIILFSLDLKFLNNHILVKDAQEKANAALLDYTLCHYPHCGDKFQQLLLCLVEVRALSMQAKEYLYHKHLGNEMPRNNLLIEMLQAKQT

A word on the inhibition: it is the change of the read-out against control, counted positive when it falls. `O=C(Nc1ccccc1Cl)c1ccc([N+](=O)[O-])o1`: the inhibition in experiment [1] is 29.4% (active); in experiment [2], 63.9% (active); in experiment [3], 75.9% (active); in experiment [4], -5.01%.
On the same counts, the results for `COc1ccc(C(=O)OCC(=O)Nc2ccc(N3CCOCC3)cc2)cc1OC` are 10.1%, 52.8% (active), 51.7% (active) and -1.85%.
For the molecule `COc1cccc(COC(=O)C2CC(=O)N(Cc3ccco3)C2)c1OC` (stereo unspecified), the inhibition in experiment [1] is 12%; in experiment [2], 30.3%; in experiment [3], 31%; in experiment [4] it was -7.19%.
On the same counts, the results for `O=C(Nc1ccc(Cc2ccncc2)cc1)c1cccc([N+](=O)[O-])c1` are -10.2%, 52.4% (active), 51.9% (active) and 0.73%.
On the same counts, the results for `c1cncc(-c2nc(N3CCCCCC3)c3ccccc3n2)c1` are 20.8%, 56.4% (active), 62.8% (active) and 10.4%.
In the case of `Cn1c(=O)n(C)c2cc(NC(=O)CCl)ccc21`, the inhibition was 60.5% (active) in experiment [1], 73.4% (active) in experiment [2], 61.5% (active) in experiment [3] and -101% in experiment [4].
In the case of `Cc1ccc(-c2nc3ncccc3o2)cc1NC(=O)c1ccc([N+](=O)[O-])o1`, the inhibition in experiment [1] was 24.2%; in experiment [2], 57.8% (active); in experiment [3], 69.4% (active); in experiment [4] it was -15.3%.
Taken in the same sequence, the figures for `COc1ccc(Oc2ccccc2/C=N/O)cc1` were 2.42%, 57% (active), 58.1% (active) and 42.5% (active).
Consider `Cc1cc(/C=N/n2cnnc2)c(C)n1-c1ccc(OCc2ccc(Cl)cc2)cc1`, for which the inhibition in experiment [1] is -11%; in experiment [2] it was 27.8%; in experiment [3] it was 48.3% (active); in experiment [4], 31.2% (active).
On the same counts, the results for `O=C1CCc2cc(OCCCCc3nnnn3C3CCCCC3)ccc2N1` are 12.9%, 54% (active), 49.8% (active) and 9.24%.
Taken in the same sequence, the figures for `Cc1c(Cl)cccc1NC(=O)CSc1nc2ncc(Cl)cc2[nH]1` were 18.2%, 69% (active), 58% (active) and 1.96%.
On to `COc1cc(C)c(C(=O)Oc2cc(C)c(C(=O)O)c(O)c2C)c(O)c1C`, for which the inhibition is 14.9% in experiment [1], 73.8% (active) in experiment [2], 70.7% (active) in experiment [3] and -10.6% in experiment [4].
As for `CCCCNc1cc(C)nc(NCc2ccccc2)n1`, the inhibition was 35.5% (active) in experiment [1], 57.6% (active) in experiment [2], 68.8% (active) in experiment [3] and 50.8% (active) in experiment [4].
Taken in the same sequence, the figures for `COC(=O)c1c(NC(=O)c2cccc(N3C(=O)CCC3=O)c2)sc2c1CCN(C(C)=O)C2` were 19.6%, 65.5% (active), 49.8% (active) and -30.4%.
On to `Cc1cc2oc(=O)cc(-c3ccccc3)c2c(C)c1-c1ccc(CO)cc1`, for which the inhibition in experiment [1] is 10.8%; in experiment [2], 71.5% (active); in experiment [3] it was 63.6% (active); in experiment [4], 16.8%.
As to `CN(C)c1ccc(C=c2c3ccccc3n3c2c2ccccc2[n+]3C)cc1`, the inhibition in experiment [1] is 54.9% (active); in experiment [2] it was 107% (active); in experiment [3], 90.7% (active); in experiment [4], 91.7% (active).
Taken in the same sequence, the figures for `Cc1cccc(-c2cc(NCCc3cccnc3)n3nccc3n2)c1` were 14.2%, 51.1% (active), 41.3% and -2.05%.
`Cc1onc(-c2cccc(Cl)c2Cl)c1C(=O)O/N=C(\N)c1ccc([N+](=O)[O-])o1`: the inhibition in experiment [1] is 11.8%; in experiment [2], 69.7% (active); in experiment [3], 67.3% (active); in experiment [4], -4.83%.
For `Cc1onc(-c2c(F)cccc2Cl)c1C(=O)Nc1cccc2nsnc12`, the inhibition in experiment [1] was 8.33%; in experiment [2], 52.1% (active); in experiment [3] it was 49.8% (active); in experiment [4] it was 27.2%.
On the same counts, the results for `COc1cc(C(=O)Nc2ccccc2C2COC(=O)C2=N)cc(OC)c1OC` (stereo unspecified) are 8.92%, 45.5% (active), 45.2% (active) and -1.69%.
As for `OCCCNc1c2ccccc2nc2ccccc12`, the inhibition in experiment [1] was 13.1%; in experiment [2] it was 107% (active); in experiment [3], 56.7% (active); in experiment [4], 96.4% (active).
Taken in the same sequence, the figures for `CCOc1ccc(CCNC(=O)COC(=O)COc2ccc(Br)cc2)cc1OCC` were 4.03%, 49.1% (active), 56.3% (active) and 4.38%.
Taken in the same sequence, the figures for `Cc1sc(NC(=O)C(C)C)c(C(=O)Nc2ccccc2)c1C` were 13.2%, 50.2% (active), 45.9% (active) and -9.75%.
On the same counts, the results for `O=C(COC(=O)Cc1ccccc1[N+](=O)[O-])NCc1ccc(Cl)cc1` are 11.3%, 37.2%, 34.4% and -5.74%.
Turning to `Cc1ccccc1OCC(=O)N/N=C/c1ccc([N+](=O)[O-])o1`, the inhibition is 18.6% in experiment [1], 57.5% (active) in experiment [2], 60% (active) in experiment [3] and 9.63% in experiment [4].
`CC1OC(CC(=O)O)CC2=C1C(=O)c1c(O)cccc1C2=O` (stereo unspecified): the inhibition in experiment [1] was 95.4% (active); in experiment [2] it was 111% (active); in experiment [3], 98.2% (active); in experiment [4] it was 95.8% (active).
On the same counts, the results for `Clc1ccc2c(c1)-c1ccccc1C1=NCCN12` are 51.8% (active), 90.7% (active), 70.4% (active) and 64.1% (active).
Taken in the same sequence, the figures for `O=C(Nc1ccc(Cc2ccncc2)cc1)c1ccc([N+](=O)[O-])o1` were 16.6%, 55.5% (active), 63.6% (active) and -16.8%.
With `COc1ccc(C[C@@H]2OC3(C=CC(=O)C=C3)O[C@H]2Cc2ccc(OC)cc2)cc1`, the inhibition in experiment [1] was 37.5% (active); in experiment [2] it was 68.4% (active); in experiment [3], 66% (active); in experiment [4] it was 70.6% (active).
On to `O=C(NCCCNc1ccc([N+](=O)[O-])cc1)C(F)(F)F`, for which the inhibition was 9.72% in experiment [1], 54.9% (active) in experiment [2], 52.4% (active) in experiment [3] and -18.2% in experiment [4].
Take `CC(C)Cn1c(N)c(C(=O)NCC2CCCO2)c2nc3ccccc3nc21` (stereo unspecified): the inhibition in experiment [1] was 23.3%; in experiment [2] it was 42.8% (active); in experiment [3], 37.3%; in experiment [4] it was 1.28%.
As for `O=C(COC(=O)Cc1ccc(F)cc1)NCCc1ccccc1`, the inhibition is 3.74% in experiment [1], 37.8% in experiment [2], 36.3% in experiment [3] and -0.51% in experiment [4].
On the same counts, the results for `O=C1/C(=C/c2ccccc2)CN(C(=O)CCN2CCOCC2)C/C1=C\c1ccccc1` are 21.9%, 44.3% (active), 56.7% (active) and 55.2% (active).
Taken in the same sequence, the figures for `O=C(Nc1ccccc1C(=O)Nc1nccs1)c1ccccc1` were 15.4%, 52.8% (active), 47.8% (active) and 2.34%.
Taken in the same sequence, the figures for `O=C(Nc1ccc(Nc2ccccc2)cc1)c1cc([N+](=O)[O-])ccc1Cl` were 6%, 52.7% (active), 53.4% (active) and 9.35%.
For `CCOC(=O)C1CCCN(S(=O)(=O)c2ccc(S(=O)(=O)N(CC)CC)cc2)C1` (stereo unspecified), the inhibition is 18.1% in experiment [1], 60.3% (active) in experiment [2], 54.5% (active) in experiment [3] and 49.5% (active) in experiment [4].
Taken in the same sequence, the figures for `COc1ccc(NC(=O)COC(=O)c2cc(S(=O)(=O)N3CCCC3)ccc2O)cc1` were 4.86%, 52% (active), 46.3% (active) and 0.43%.
Consider `On1ccccc1=S`, for which the inhibition in experiment [1] was 86.8% (active); in experiment [2], 83.1% (active); in experiment [3], 82.3% (active); in experiment [4], 87.5% (active).
On the same counts, the results for `O=C(CSc1ncn[nH]1)Nc1ccc(Cl)c(Cl)c1` are 18.4%, 45.2% (active), 39% and 20.6%.
With `CCOc1ccc(CCNC(=O)COC(=O)c2cccnc2OCC)cc1OCC`, the inhibition in experiment [1] is 2.1%; in experiment [2] it was 53.3% (active); in experiment [3] it was 48.7% (active); in experiment [4] it was 0.35%.
On to `O=C(NCC1CCCO1)c1ccc(NC(=O)c2cccc([N+](=O)[O-])c2)cc1` (stereo unspecified), for which the inhibition in experiment [1] was 3.83%; in experiment [2], 56.2% (active); in experiment [3] it was 54% (active); in experiment [4], -2.03%.
On to `CCn1cc(CN(C)S(=O)(=O)c2ccc3ccccc3c2)c(C)n1`, for which the inhibition in experiment [1] is -0.8%; in experiment [2], 50.9% (active); in experiment [3] it was 52.5% (active); in experiment [4], 40.2% (active).
In the case of `Cn1c2c(c(=O)n(C)c1=O)C(C(F)(F)F)(C(F)(F)F)N=C(CCC1CCCCC1)N2`, the inhibition in experiment [1] is 29.6% (active); in experiment [2], 41.9% (active); in experiment [3], 49.6% (active); in experiment [4] it was 41.1% (active).
On the same counts, the results for `O=C(NC1CCC(CC2CCC(NC(=O)C(Cl)Cl)CC2)CC1)C(Cl)Cl` (stereo unspecified) are 6.07%, 58.2% (active), 62% (active) and -2.2%.
Taken in the same sequence, the figures for `Cc1ccc2[nH]c3c(c2c1)CCN1C(=O)OC(C)(C)C31C` (stereo unspecified) were 10.6%, 53.7% (active), 49% (active) and -1.39%.
On the same counts, the results for `O=C(c1ccc(Oc2ccc([N+](=O)[O-])cc2Cl)cc1)N1CCCC1` are 6.61%, 46.2% (active), 58.9% (active) and 4.32%.
With `COc1ccc(NS(=O)(=O)c2ccc(-c3coc(C)n3)cc2)cc1OC`, the inhibition in experiment [1] is 15.6%; in experiment [2], 65.6% (active); in experiment [3], 64.7% (active); in experiment [4] it was 51.4% (active).
Regarding `O=C(COC(=O)C1CC(=O)N(Cc2ccccc2)C1)Nc1ccc2c(c1)OCO2` (stereo unspecified), the inhibition is 6.45% in experiment [1], 50.9% (active) in experiment [2], 54.8% (active) in experiment [3] and -9.97% in experiment [4].
Regarding `COc1ccc(/C=N/n2c(SC)nnc2-c2ccccc2)c(OC)c1OC`, the inhibition in experiment [1] was 53.5% (active); in experiment [2], 41.2% (active); in experiment [3], 54.4% (active); in experiment [4], -31.8%.
As for `O=C(C1=C[C@@H](C2CCCCC2)C[C@@H](OCc2ccc(CO)cc2)O1)N1CCN(Cc2ccc3c(c2)OCO3)CC1`, the inhibition is 12% in experiment [1], 46.2% (active) in experiment [2], 40.6% in experiment [3] and 4.7% in experiment [4].
Taken in the same sequence, the figures for `CC1(c2ccc3ccccc3c2)NC(=O)N(CC(=O)N2CCN(Cc3ccc(C#N)cc3)CC2)C1=O` (stereo unspecified) were 32.1% (active), 66.1% (active), 62.4% (active) and 53.5% (active).
For the molecule `O=c1cc(C2CCCCC2)[nH]c(=O)[nH]1`, the inhibition in experiment [1] was 10.2%; in experiment [2], 48.1% (active); in experiment [3], 48% (active); in experiment [4], 2.19%.
Taken in the same sequence, the figures for `O=C(Nc1ccc2oc(-c3ccncc3)nc2c1)c1ccc([N+](=O)[O-])o1` were 34.1% (active), 63.7% (active), 66.2% (active) and -13.7%.
Taken in the same sequence, the figures for `COc1cc(/C=N/NC(N)=S)ccc1OCC(=O)Nc1ccc(C)cc1` were -3.71%, 48.1% (active), 60% (active) and -1.66%.
